Screening data as filed in PubChem.
Only some compounds are listed: those with a hit (about 2.3% of all), similar ones and a draw of the others.
AmpC inh detg – inhibitors of E. coli AmpC beta-lactamase with detergent. AmpC hydrolysis of nitrocefin, absorbance 480 nm, 0.01% Triton. P00811. 0.041% of 370,000 active. Potency, µM (titrated, usually from 114 µM), most hits filed as inhibitors; further: nearly all actives have a fitted effect of over 25% in size
Target sequence (P00811 whole entry, looked up): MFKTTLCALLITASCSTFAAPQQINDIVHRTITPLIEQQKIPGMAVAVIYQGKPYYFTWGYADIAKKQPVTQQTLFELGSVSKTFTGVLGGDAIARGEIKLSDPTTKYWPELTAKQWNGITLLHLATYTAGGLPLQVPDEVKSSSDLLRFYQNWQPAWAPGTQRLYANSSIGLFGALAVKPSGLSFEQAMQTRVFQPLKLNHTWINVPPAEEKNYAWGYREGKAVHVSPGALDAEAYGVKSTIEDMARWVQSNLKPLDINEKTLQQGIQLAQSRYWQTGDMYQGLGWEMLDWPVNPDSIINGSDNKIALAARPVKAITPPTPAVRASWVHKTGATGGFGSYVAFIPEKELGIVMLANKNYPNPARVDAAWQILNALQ
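AmpC (5.3 nM in the dispensed reagent) in 20 mM phosphate pH 7.0 with 0.01% (detergent screen) or 0.0001% Triton X-100 was preincubated with compounds for 15 min at room temperature. Nitrocefin was then added from an 800 uM solution, and hydrolysis was followed at 480 nm.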
AMA1 RON2 block – AMA1-RON2 (P. falciparum) interaction inhibition; 0.2% of 360,000 active; AlphaScreen AMA1-biotinylated RON2 peptide binding; AID 720542; Potency, µM (top dose mostly 58.2 µM), most hits filed as inhibitors; further: nearly all actives have a fitted effect of over 45% in size
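AMA1 (3D7) with his tag at 25 nM final met compounds first, then biotinylated RON2 peptide at 25 nM; detection used donor plus acceptor beads, 10 µg/mL apiece, read by AlphaScreen after 30 min at room temperature.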
Lassa entry inh – inhibitors of Lassa virus binding or cell entry. Potency, µM (series often up to 37.9 µM), usual class: inhibitors. 1.2% of 300,000 active. Lassa virus pseudotype entry inhibition, cell reporter; calls by dose curve; tested in HEK293 cells; further: nearly all actives have a fitted effect of over 50% in size
AmpC inh no detg – AmpC beta-lactamase inhibition without detergent; P00811; AmpC nitrocefin hydrolysis, absorbance 480 nm, 0.0001% Triton; Potency, µM (doses to about 57.1 µM), hits mostly inhibitors; 0.52% of 330,000 active; further: nearly all actives have a fitted effect of over 20% in size
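20 mM phosphate pH 7.0 + 0.01% (detergent screen) or 0.0001% Triton X-100; 5.3 nM AmpC reagent; cpd preinc 15 min RT; nitrocefin (800 uM stock) to start; A480 q20 s × 4 min; Activity was normalised to no-enzyme and no-compound control wells.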
Marburg entry inh – blocks Marburg virus binding to or entry into cells; Marburg virus pseudotyped entry inhibition, cell reporter; AID 540276; Potency, µM (top dose mostly 37.8 µM), actives largely listed as inhibitors; 1.8% of 300,000 active; calls by dose curve; tested in HEK293 cells
Hits are given with their value; – = inactive; ? = inconclusive; · = no result shown; [ ] = dose if it differs, or a comment. Unless noted, the call rests on the fitted dose curve; in most records, active means well fitted curve in the direction sought with a large enough effect; inconclusive means small, poorly fitted or top-dose-only effect, or another doubt; inactive means no such curve, though single readings can be large; an effect the other way counts as inactive or inconclusive.

SMILES | AmpC inh detg | AMA1 RON2 block | Lassa entry inh | AmpC inh no detg | Marburg entry inh
CCN1CCN(CCCNC(=O)c2cc3c(=O)[nH]c4ccccc4c3s2)CC1 | – | – | ? | – | ?
COc1ccc(C(=O)NC(=S)Nc2ccc([N+](=O)[O-])cc2C)cc1OC | – | – | – | ? | –
N#CC(C#N)=C1C=CC=CN1/C(=C\c1ccco1)C(=O)c1ccc(Br)cc1 | ? | – | ? | – | 6.3µM
CC1=C(/C=C/C(C)=C/C=C/C(C)=C/C(=O)Nc2ccc(O)cc2)C(C)(C)CCC1 | – | – | 10µM | – | ?
O=C(CN1c2ccccc2Sc2ccccc21)N/N=C/c1ccc([N+](=O)[O-])cc1 | – | ? | ? | – | 8.91µM
COc1ccc(OC)c(NC(=O)Cn2c(=O)c3cccn3c3ccccc32)c1 | – | · | ? | · | ·
C=CCOc1ccccc1/C=N/NC(=O)c1ccc(Cl)cc1Cl | – | – | – | 25.1µM | ?
CCOc1cc(/C=N/O)cc(Br)c1OCC | – | – | – | – | –
Cc1c(Cc2ccc3c(c2)OCO3)sc(NC(=O)C2CC2)c1C(N)=O | – | – | 8.91µM | – | –
CCCOc1ccc(C(=O)NCCN2CCOCC2)cc1 | – | – | – | – | –
COc1ccccc1C1Nc2c(sc3nc(C)cc(C)c23)C(=O)N1c1ccccc1 (stereo not given) | – | · | ? | · | –
O=C(NCCc1nc2ccccc2[nH]1)/C(=C/c1ccc2c(c1)OCO2)NC(=O)c1ccccc1Cl | – | – | – | – | ?
Cc1cc(C)c(S(=O)(=O)NCc2csc(-c3ccccc3)n2)c(C)c1 | – | · | – | · | ?
CCOc1ccc(S(=O)(=O)Nc2ncn[nH]2)cc1 | – | – | – | – | –
O=C(CS(=O)(=O)c1ccc(F)cc1)Nc1nccs1 | ? | – | – | 31.6µM | –
O=C(/C=C/c1ccco1)Nc1ccc(-c2nc3ccccc3[nH]2)cc1 | – | – | – | 35.5µM | ?
O=C(O)c1cc(N2C(=O)C=CC2=O)cc(N2C(=O)C=CC2=O)c1 | · | – | – | · | 10µM
CCOC(=O)C1CCN(Cc2cnc(Oc3ccc(OC)cc3)s2)CC1 | – | – | 1.46µM | – | –
CCC(CC)C(=O)Nc1ccc2nc(SCC(=O)N3CCOCC3)sc2c1 | – | · | – | · | –
COc1ccc(N2CCc3c(C)nc4c(OC)cc(OC)cc4c32)c(OC)c1 | ? | – | ? | – | 11.6µM
CCCc1cc(-c2[nH]ncc2-c2ccc3c(c2)OCCCO3)c(O)cc1O | – | – | ? | – | 15µM
Cc1ccc(C)c(S(=O)(=O)c2nnn3c2nc(Nc2ccc(F)c(Cl)c2)c2sccc23)c1 | – | · | – | · | ·
CN(C)CC/C=C1\c2cc(F)ccc2CSc2ccccc21 | ? | – | 16.4µM | – | ?
N#CC1=C(N)N2C(=C(C#N)C1c1ccc(Br)cc1)Nc1ccccc12 (stereo not given) | – | – | ? | – | 9.2µM
Cc1ccccc1N1CC(C(=O)Nc2nnc(SCC(=O)Nc3nccs3)s2)CC1=O (stereo not given) | – | – | – | 28.2µM | ?
SMILES | AmpC inh detg | AMA1 RON2 block | Lassa entry inh | AmpC inh no detg | Marburg entry inh
COc1ccccc1-c1nc(-c2ccccn2)no1 | – | – | · | – | ·
N#C/C(=C/c1cccc(O)c1)C(=O)NCc1ccc(Cl)cc1 | – | – | – | 20µM | –
COc1ccccc1CCNC(=O)C(=O)NCC(c1ccco1)S(=O)(=O)c1ccc(F)cc1 (stereo not given) | – | · | – | · | ·
C[C@@H](CN(C)C)CN1c2ccccc2CCc2ccccc21 | · | · | · | · | 13µM
CCOc1cc(/C=N/NC(=O)CNc2cccc(C)c2)ccc1OC(=O)c1ccccc1 | – | – | 15.8µM | – | –
CCNC(=S)NNC(=O)c1cc(-c2cccc(OC)c2)nc2ccccc12 | – | – | ? | – | ?
Cc1ccc(S(=O)(=O)N2CCC(=O)N(C(COCc3cccc(C)c3)C(C)C)CC2)cc1 (stereo not given) | ? | – | – | – | –
Cc1ccc(C)n1-c1ccc(N2CCOCC2)cc1 | – | – | – | – | –
Cc1ccc(-n2cccc2/C=C2/NC(=O)N(CC(=O)Nc3cccc(C)c3)C2=O)cc1 | ? | – | – | 32µM | –
O=C(c1cc(-c2ccncc2)nc2ccccc12)N1CCN(c2ccccn2)CC1 | – | – | – | – | ?
COc1ccc(NC(=O)Cn2c(=O)ccc3cc(S(=O)(=O)N4CCCC4)ccc32)cc1Cl | – | · | – | · | ·
COc1ccc(-c2nc(-c3ccccn3)no2)cc1 | – | – | ? | – | 0.291µM
O=C(/C=C/c1ccco1)Nc1ccccn1 | – | – | ? | – | ?
CCc1cccc(NC(=O)c2nc(-c3ccncc3)no2)c1 | – | · | – | · | ·
O=c1c2c(-c3ccco3)csc2nc(SCc2cn3cccnc3n2)n1-c1ccccc1 | ? | 16µM | ? | – | ?
N=c1c(C(=O)NCC2CCCO2)cc2c(=O)n3ccccc3nc2n1Cc1ccccc1 (stereo not given) | – | – | · | – | ·
COc1ccc(C(=O)/C=C/Nc2ccc([N+](=O)[O-])cc2C)cc1OC | – | – | – | 2µM | –
Cc1[nH]n(-c2ccccc2)c(=O)c1/C=N/Nc1nncc(-c2ccccc2)n1 | – | – | 4.1µM | – | 4.1µM
COc1cccc(N2CCc3c(C)nc4ccc(Cl)cc4c32)c1 | – | – | ? | – | 11.2µM
COC1=C(OC)C(=O)c2ccccc2C1=O | · | · | 20.6µM | · | ?
O=C(NCCc1nc2ccccc2[nH]1)/C(=C/c1ccc2c(c1)OCO2)NC(=O)c1ccccc1 | – | – | – | 10µM | –
COc1ccc(CN2CCN(Cc3ccc(C)cc3)CC2)c(OC)c1 | – | – | – | – | 10µM
C[C@@H]1CC[C@H]2C(=O)N(Cc3ccccc3)C[C@H](O)CN2[C@H]1c1ccc(Br)cc1 | · | · | · | · | –
CC1CC(C)(C)NC(=S)N1CCC(=O)Nc1ccc2c(c1)OCCO2 (stereo not given) | – | – | 3.5µM | – | 11µM
CC(=O)Nc1ccc(SCC(=O)c2cc(C)n(-c3ccccc3)c2C)cc1 | – | – | – | – | –
CN(C)S(=O)(=O)c1cc(NC(=O)CSc2nn(-c3ccc(Cl)cc3)c(=S)s2)ccc1Cl | ? | – | ? | 14µM | ?
CC1CN(C(=O)N2CCC(C(=O)NCCCc3ccccc3)CC2)c2cc(Cl)ccc2O1 (stereo not given) | – | · | ? | · | ·
COC(=O)C(CC(=O)c1ccc(Cl)cc1)c1ccc(C(C)C)cc1 (stereo not given) | – | – | ? | 0.25µM | –
COc1ccc(C2NCCc3c2[nH]c2ccccc32)cc1COc1ccc(F)cc1 (stereo not given) | – | – | 23.1µM | – | ?
